# Source: PubChem BioAssay
# IL-2 act = qHTS of IL-2 Activators. AID 652025, 2013. activation, % (series mostly up to about 46 µM). IL-2 activation reporter assay, cell-based qHTS; stimulated with anti-CD3/CD4/CD28 beads; in transgenic mouse T cells. 360,000 compounds, 0.065% hits; in the data active means activation above about 50%; further: 0% is about no effect
#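 Quantitative HTS in unstimulated transgenic mouse T cells, with memory T cells as non-tolerant control and PMA/ionomycin as tolerance-bypass control. Compound pretreatment lasted 60 minutes before 18 h bead stimulation; EGFP/DsRed fluorescence read.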
# miR-21 act = qHTS Assay for Modulators of miRNAs and/orActivators of miR-21. HeLa miR-21 FLuc reporter, luciferase, 48 h. Potency, µM (highest dose often 38.3 µM), for the others: at the top dose activity change, positive = activation, actives largely listed as activators. 340,000 tested, under 10 active. AID 2288, 2010;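 further: % of control where 0% means no effect; miR-21 action dims this reporter so a rising signal means less miR-21 action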
#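 HeLa cells stably expressing CMV-driven firefly luciferase with a downstream miR-21 binding sequence, endogenously expressing miR-21, were treated with titrations (up to about 40uM final) for 48 hours at 37 degree Celsius. Luciferase luminescence was read after lysis.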
# PINK1 modulator = A Quantitative High throughput Screen to Identify Chemical Modulators of PINK1 Expression; PINK1 immunofluorescence, high-content cytometry, 24 h; Potency, µM (titrated, usually from 76.6 µM), for the others: at the highest dose activation (PINK1 increase), most hits filed as activators; 410,000 compounds, 0.2% hits; active means well fitted activation curve with a large enough effect; cell line not stated here; further: potency means the concentration at half of the fitted maximal effect; % of control where 0% means no effect; nearly all actives have a fitted effect of over 65% in size
#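 Fluorescence from anti-PINK1 antibody, together with nuclear and cell stains, was scanned on a laser-scanning cytometer. Before staining, stable-line cells were incubated 24 hours with compounds at 5 concentrations; primary antibody 12 h at 10 degrees C.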
# TCR activator = Activators of T cell receptors: qHTS campaign | 330,000 tested, under 10 active | primary human leukocytes, anti-CD3, IL-2 HTRF, 48 h | Potency, µM (highest dose often 9.22 µM), for inactives: at the top dose activation of IL-2 secretion, most hits filed as activators; further: % of control where 0% means no effect
#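 Compounds are tested in HTS on primary human leukocytes co-incubated with a-CD3 beads for 48 hr. IL-2 output is measured by time-resolved FRET.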
# RXFP1 antag = qHTS Assay for Antagonists of the Relaxin Receptor RXFP1; Relaxin receptor 1 (Homo sapiens), Q9HBX9; HEK293-RXFP1, relaxin-stimulated cAMP HTRF, 30 min; active compounds read low; activity change, negative = inhibition, % at 57.5 µM; 350,000 compounds, 0.59% hits; AID 1259400, 2018;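 active means activity change of -60% or lower, but not beyond a set lower limit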; further: on the % scale 0 is the no-effect control and ±100 the full control effect
# Target sequence (Q9HBX9 whole entry, looked up): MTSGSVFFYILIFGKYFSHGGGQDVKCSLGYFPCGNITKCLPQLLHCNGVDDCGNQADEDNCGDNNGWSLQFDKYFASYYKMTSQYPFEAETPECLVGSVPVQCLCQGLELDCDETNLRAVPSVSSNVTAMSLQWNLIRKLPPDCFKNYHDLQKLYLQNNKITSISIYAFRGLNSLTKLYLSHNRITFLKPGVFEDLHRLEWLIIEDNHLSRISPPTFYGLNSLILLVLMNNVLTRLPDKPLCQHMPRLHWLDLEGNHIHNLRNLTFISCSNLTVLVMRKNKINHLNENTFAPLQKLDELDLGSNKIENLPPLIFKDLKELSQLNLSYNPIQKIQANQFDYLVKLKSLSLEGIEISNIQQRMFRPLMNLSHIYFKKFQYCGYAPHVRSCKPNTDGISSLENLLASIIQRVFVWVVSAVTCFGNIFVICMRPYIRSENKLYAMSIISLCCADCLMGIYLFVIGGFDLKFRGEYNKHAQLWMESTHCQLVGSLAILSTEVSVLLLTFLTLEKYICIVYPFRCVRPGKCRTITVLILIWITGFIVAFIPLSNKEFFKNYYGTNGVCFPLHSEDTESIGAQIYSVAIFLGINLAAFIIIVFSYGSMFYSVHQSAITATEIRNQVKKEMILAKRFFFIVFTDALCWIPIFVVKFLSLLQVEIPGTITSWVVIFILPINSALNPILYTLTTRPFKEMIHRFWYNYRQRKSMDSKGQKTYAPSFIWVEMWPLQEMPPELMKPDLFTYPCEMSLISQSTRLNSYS
# RXFP1 ag = qHTS Assay for Agonists of the Relaxin Receptor RXFP1; Potency, µM (highest dose often 57.5 µM), for inactives: at the highest dose activation, hits mostly activators; HEK293T-RXFP1 cAMP TR-FRET, 30 min; response scale: percent of porcine relaxin response, buffer zero; 370,000 compounds, 0.3% hits; Relaxin receptor 1 (Homo sapiens), Q9HBX9; further: potency means the concentration at half of the fitted maximal effect; on the % scale 0 is the no-effect control and ±100 the full control effect; nearly all actives have a fitted effect of over 60% in size
#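 HEK293T cells stably expressing RXFP1 were pretreated with the PDE4 inhibitor Ro 20174, exposed to compounds for 30 min at 37C, lysed, and cAMP was read by TR-FRET. Data normalized to buffer (basal) and 29 nM porcine relaxin (100%).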
# Numbers without * were called inactive; u = inconclusive; x = no result given; [ ] = remark or other dose. A selection: hits, their analogues and other compounds. The true share with any hit is near 0.78%. Unless noted, the call rests on the fitted dose curve; in most records, active means well fitted curve in the direction sought with a large enough effect; inconclusive means small, poorly fitted or top-dose-only effect, or another doubt; inactive means no such curve, though single readings can be large; an effect the other way counts as inactive or inconclusive.
SMILES,IL-2 act,miR-21 act,PINK1 modulator,TCR activator,RXFP1 antag,RXFP1 ag
CC(=O)c1ccc(Nc2nc3ccccc3nc2NS(=O)(=O)c2cccs2)cc1,0,2%,40µM*,-3%,1,0%
CCOc1ccc(C(=O)c2cn(CC(=O)Nc3ccc(OC)cc3)c3cc4c(cc3c2=O)OCO4)cc1,x,4%,1%,x,x,25µM*
Cc1nc(C)c(C(=O)Nc2ccc(Oc3ccccc3)cc2)o1,0,-3%,5.6µM*,x,-21,-1%
CCCCn1c(NCc2cc(C)ccc2O)nc2ccccc21,-4,x,16µM*,x,4,x
CC1CCCC(C)N1S(=O)(=O)c1ccc(NC(=O)CNC2CCCC2)cc1 (stereo not given),1,-4%,2%,-2%,3,-1%
Cc1cc2cc(C#N)c(SCC(=O)Nc3nonc3C)nc2cc1C,3,-22%,u,0%,-9,30%
CC(C)(C)c1ccc(OCC(=O)N(Cc2ccco2)Cc2ccccc2F)cc1,x,u,u,x,-95*,-4%
COC(=O)[C@@H]1CCCN1Cc1ccc2c(c1)CN(Cc1cccn1-c1ncccn1)CCO2,x,x,0%,x,x,x
COc1ccccc1C(=O)N(Cc1ccco1)Cc1ccccc1F,x,13%,1%,x,3,-3%
COc1cccc(C=NNc2ccc([N+](=O)[O-])cn2)c1OC,0,x,5%,-4%,-3,x
CC(=O)c1c(C)nc2ccccc2c1N,-1,-3%,1%,5%,3,0%
CN(C)CCNC(=O)/C(=C/c1ccc(-c2ccc(Cl)cc2Cl)o1)NC(=O)c1ccccc1,1,u,-2%,9%[46.1 µM],-70*,-1%
CCOC(=O)c1ccc(NC(=O)CSc2nc(C)cc(=O)[nH]2)cc1,-2,-4%,-3%,6%,2,0%
O=C1CSc2ccc(C(=O)O)cc2N1,-1,-1%,-3%,2%,-77*,0%
CCOC(=O)C1CCCN(C(=O)c2cc(S(=O)(=O)N(C)C)ccc2N2CCCC2)C1 (stereo not given),-1,x,-1%,7%,-71*,-1%
COc1cc(C(=O)N(Cc2cc3ccc(C)cc3nc2N(C)C)C2CC2)cc(OC)c1OC,x,x,-1%,x,x,x
Nc1nc(SCc2ccc(Cl)cc2Cl)nc2nc3c(cc12)CCCC3,82*,-14%,u,4%[46.1 µM],-10,3%
O=C(NCc1ccncc1)c1cnn(-c2ncc3c(n2)-c2ccccc2CC3)c1C1CC1,x,x,1%,x,x,x
CCC(=O)Oc1ccc2c(c1)CC[C@@H]1[C@@H]2CC[C@@]2(C)[C@H]1C[C@@H](OC(=O)CC)[C@@H]2OC(=O)CC,x,x,x,x,-20,x
CCn1c(=O)c2sccc2n2c(CCCC(=O)NCc3cccnc3)nnc12,0,4%,1%,7%,-7,18µM*
O=C(CC(=O)c1cc(Cl)ccc1O)c1ccccc1,0,-15%,x,x,-20,1%
O=C(O)c1cccc(Cn2c(Cl)c(/C=N/NC(=O)c3ccccc3Cl)sc2=O)c1,-1,-3%,-1%,2%,x,0%
COc1cc(=O)n2c(c1C(=O)NC(C)c1ccco1)CCN(C(=O)c1ccnc(Cl)c1)CC2 (stereo not given),x,x,1%,x,x,x
COc1ccc(N(Cc2cccs2)C(=O)COc2cccc(C)c2C)cc1,x,12%,u,x,-72*,0%
O=C(CCn1c(=O)[nH]c2ccccc21)NCC1Cc2cc(Cl)cc(-c3ccncc3)c2O1 (stereo not given),x,x,-1%,x,x,x
SMILES,IL-2 act,miR-21 act,PINK1 modulator,TCR activator,RXFP1 antag,RXFP1 ag
O=C(/C=C/Nc1ccccc1)c1ccccc1,0,-43%,-3%,0%,3,2%
COc1ccc(C(=O)OCCN2C(=O)c3ccccc3C2=O)cc1,0,-20%,11µM*,x,0,4%
CC(NC(=O)C1CCOCC1)c1nnc2n1CCN(Cc1cc3c(cc1Cl)OCO3)CC2 (stereo not given),x,x,1%,x,x,x
O=C(COC(=O)CNS(=O)(=O)c1ccc(Br)cc1Cl)NC1CCCC1,-1,x,-2%,4%,-93*,1%
N#C/C(=C/c1ccc(N2CCOCC2)o1)c1ccc(Cl)cc1,7,22%,13µM*,2%,-10,0%
CCC1CN(CCNC(=O)c2cc(C)nn2CC)Cc2cc(OC)ccc2O1 (stereo not given),x,x,1%,x,x,x
CN(C)c1ccc(/C=C(\C#N)C(=O)Nc2nc3c(s2)CCN(Cc2ccccc2)C3)cc1,59*,-3%,u,3%,20,1%
COc1cccc(CNC(=O)c2c(OC)cc(=O)n3c2CCN(C(=O)C2CC24CCCCC4)CC3)c1 (stereo not given),x,x,-1%,x,x,x
Cc1ccc(OCC(=O)N(Cc2ccco2)Cc2ccco2)cc1,x,-2%,0%,x,-22,3%
Cc1ccc(CCn2c3c(c4cc(Cl)ccc42)CN(C)CC3)cn1,x,x,x,x,-16,x
CCN1CCCC1CNC(=O)c1ccc2c(c1)N(Cc1cccc(Cl)c1)C(=O)c1ccccc1S2(=O)=O (stereo not given),-1,1%,5%,2%,-25,-2%
Brc1ccc(-c2nn3c(-c4ccco4)nnc3s2)o1,-3,-24%,-13%[38.3 µM],18%,-23,13µM*
CCOC(=O)c1nc2sc3c(c2c(=O)[nH]1)CCCC3,-3,-6%,0%,-5%,x,3%
Cc1c(C(=O)NCC(C)(C)CN(C)C)cnn1-c1nccc(-c2ccccc2F)n1,x,x,1%,x,x,x
CN1CC(=O)N(CC(=O)N2N=C(c3ccc(Cl)cc3)CC2c2ccco2)C1=O (stereo not given),-1,-22%,0%,6%,-9,0%
CN(C)S(=O)(=O)c1cccc(COc2ncnc3c(Cl)cc(Cl)cc23)c1,0,1%,4%,1%,12,16µM*
CCOC(=O)/C(=N/Nc1ccccc1)c1csc(Nc2ccccc2)n1,-2,-9%,11µM*,x,-3,6%
Cc1cccc2cc(CN(C(=O)c3ccc(-c4ccc(F)cc4)cc3)C3CC3)c(N3CCC(O)CC3)nc12,x,x,1%,x,x,x
COc1cccc(C(=O)NNC(=O)C(=O)Nc2cccc(Cl)c2C)c1,0,-6%,0%,0%,-70*,1%
CCOC(=O)/C(=N\Nc1ccc(Cl)cc1)c1csc(Nc2ccccc2)n1,1,-5%,3%,-4%,4,-3%
